According to PubChem BioAssay:
The source made the active and inactive calls.

Assays:
[1] = tested on: PRMT1 (protein arginine N-methyltransferase 1); test: small molecules binding arginine methyltransferase PRMT1 – biochemical, small-molecule microarray, 635 nm fluorescence, primary screen (AID 1088); conditions: higher = more signal;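 note: binding of Prmt1 protein to compounds spotted on small-molecule microarray slides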
[2] = growth effects on S. cerevisiae YJM789 – YJM789 clinical isolate, OD600, 24 h, basal, primary screen (AID 1089); conditions: higher = more signal, called active from +8 up or from −8 down;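 note: growth of clinical yeast isolate S. cerevisiae YJM 789 seeded 1000 cells per well; test concentration not given here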
[3] = S. pombe growth modifiers, basal conditions – strain 972, OD600, 24 h, no modulator, primary screen (AID 1090);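 note: basal condition with compound alone and no growth modifier present; test concentration not given here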; conditions: S. pombe 972 growth, higher = more signal, called active from +8 up or from −8 down
[4] = budding yeast growth modifiers under rapamycin – strain BY4716, OD600, 96 h, primary screen (AID 1091); note: test concentration not given here; conditions: S. cerevisiae BY4716 + rapamycin, higher = more signal, called active from +8 up or from −8 down
[5] = molecular target: Torsin-1A-interacting protein 2 (Homo sapiens) (UniProt Q8NFQ8); test: small molecules binding lysate-expressed LULL1 – cell lysate, human LULL1 lysate, 635/667 nm fluorescence, primary screen (AID 1092); conditions: small-molecule microarray, hLULL1 lysate binding, 635 nm fluorescence; higher = more signal;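 note: probe is lysate of COS7 cells overexpressing human LULL1; score merges per-feature 667 nm fluorescence with signal-to-noise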
Sequence of Torsin-1A-interacting protein 2 (Homo sapiens) (Q8NFQ8 whole entry, looked up): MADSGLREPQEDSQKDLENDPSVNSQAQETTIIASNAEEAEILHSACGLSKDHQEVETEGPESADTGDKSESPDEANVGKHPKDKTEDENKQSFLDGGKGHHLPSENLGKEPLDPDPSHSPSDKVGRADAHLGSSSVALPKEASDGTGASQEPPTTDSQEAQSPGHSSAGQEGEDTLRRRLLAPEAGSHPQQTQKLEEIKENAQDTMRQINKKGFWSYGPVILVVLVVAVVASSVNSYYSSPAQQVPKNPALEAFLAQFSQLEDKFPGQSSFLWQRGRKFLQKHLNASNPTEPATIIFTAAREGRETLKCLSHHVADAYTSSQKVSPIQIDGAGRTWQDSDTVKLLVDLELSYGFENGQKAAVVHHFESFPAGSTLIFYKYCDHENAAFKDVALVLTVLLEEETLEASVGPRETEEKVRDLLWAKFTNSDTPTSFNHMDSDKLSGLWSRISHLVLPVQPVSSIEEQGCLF

[6] = optical density change of DRC41 E. coli – strain DRC41, OD650, 24 h, E. coli filamentation project, primary screen (AID 1093);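 note: MC1000 strain lacking acrAB efflux and sulA so SOS filamentation is blocked; test concentration not given here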; conditions: E. coli DRC41 growth, higher = more signal, called active from +8 up or from −8 down
[7] = probe aLefty2 binding to arrayed compounds – biochemical, biotinylated probe, 635/667 nm fluorescence, primary screen (AID 1094); conditions: small-molecule microarray, higher = more signal;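 note: score merges spot fluorescence near 667 nm with spot signal-to-noise ratio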
[8] = tested on: Noggin (protein binding on small-molecule microarray); test: small molecules binding Noggin protein – biochemical, 635/667 nm fluorescence, primary screen (AID 1095); conditions: 635 nm fluorescence, higher = more signal;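 note: score merges 667 nm feature fluorescence with signal to noise over triplicate slides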
[9] = molecular target: Neurogenic locus notch homolog protein 3 (Homo sapiens) (UniProt Q9UM47); test: small molecules binding NOTCH3 protein – biochemical, 635/667 nm fluorescence, primary screen (AID 1096); conditions: small-molecule microarray, 635 nm fluorescence, higher = more signal
Sequence of Neurogenic locus notch homolog protein 3 (Homo sapiens) (Q9UM47 whole entry, looked up): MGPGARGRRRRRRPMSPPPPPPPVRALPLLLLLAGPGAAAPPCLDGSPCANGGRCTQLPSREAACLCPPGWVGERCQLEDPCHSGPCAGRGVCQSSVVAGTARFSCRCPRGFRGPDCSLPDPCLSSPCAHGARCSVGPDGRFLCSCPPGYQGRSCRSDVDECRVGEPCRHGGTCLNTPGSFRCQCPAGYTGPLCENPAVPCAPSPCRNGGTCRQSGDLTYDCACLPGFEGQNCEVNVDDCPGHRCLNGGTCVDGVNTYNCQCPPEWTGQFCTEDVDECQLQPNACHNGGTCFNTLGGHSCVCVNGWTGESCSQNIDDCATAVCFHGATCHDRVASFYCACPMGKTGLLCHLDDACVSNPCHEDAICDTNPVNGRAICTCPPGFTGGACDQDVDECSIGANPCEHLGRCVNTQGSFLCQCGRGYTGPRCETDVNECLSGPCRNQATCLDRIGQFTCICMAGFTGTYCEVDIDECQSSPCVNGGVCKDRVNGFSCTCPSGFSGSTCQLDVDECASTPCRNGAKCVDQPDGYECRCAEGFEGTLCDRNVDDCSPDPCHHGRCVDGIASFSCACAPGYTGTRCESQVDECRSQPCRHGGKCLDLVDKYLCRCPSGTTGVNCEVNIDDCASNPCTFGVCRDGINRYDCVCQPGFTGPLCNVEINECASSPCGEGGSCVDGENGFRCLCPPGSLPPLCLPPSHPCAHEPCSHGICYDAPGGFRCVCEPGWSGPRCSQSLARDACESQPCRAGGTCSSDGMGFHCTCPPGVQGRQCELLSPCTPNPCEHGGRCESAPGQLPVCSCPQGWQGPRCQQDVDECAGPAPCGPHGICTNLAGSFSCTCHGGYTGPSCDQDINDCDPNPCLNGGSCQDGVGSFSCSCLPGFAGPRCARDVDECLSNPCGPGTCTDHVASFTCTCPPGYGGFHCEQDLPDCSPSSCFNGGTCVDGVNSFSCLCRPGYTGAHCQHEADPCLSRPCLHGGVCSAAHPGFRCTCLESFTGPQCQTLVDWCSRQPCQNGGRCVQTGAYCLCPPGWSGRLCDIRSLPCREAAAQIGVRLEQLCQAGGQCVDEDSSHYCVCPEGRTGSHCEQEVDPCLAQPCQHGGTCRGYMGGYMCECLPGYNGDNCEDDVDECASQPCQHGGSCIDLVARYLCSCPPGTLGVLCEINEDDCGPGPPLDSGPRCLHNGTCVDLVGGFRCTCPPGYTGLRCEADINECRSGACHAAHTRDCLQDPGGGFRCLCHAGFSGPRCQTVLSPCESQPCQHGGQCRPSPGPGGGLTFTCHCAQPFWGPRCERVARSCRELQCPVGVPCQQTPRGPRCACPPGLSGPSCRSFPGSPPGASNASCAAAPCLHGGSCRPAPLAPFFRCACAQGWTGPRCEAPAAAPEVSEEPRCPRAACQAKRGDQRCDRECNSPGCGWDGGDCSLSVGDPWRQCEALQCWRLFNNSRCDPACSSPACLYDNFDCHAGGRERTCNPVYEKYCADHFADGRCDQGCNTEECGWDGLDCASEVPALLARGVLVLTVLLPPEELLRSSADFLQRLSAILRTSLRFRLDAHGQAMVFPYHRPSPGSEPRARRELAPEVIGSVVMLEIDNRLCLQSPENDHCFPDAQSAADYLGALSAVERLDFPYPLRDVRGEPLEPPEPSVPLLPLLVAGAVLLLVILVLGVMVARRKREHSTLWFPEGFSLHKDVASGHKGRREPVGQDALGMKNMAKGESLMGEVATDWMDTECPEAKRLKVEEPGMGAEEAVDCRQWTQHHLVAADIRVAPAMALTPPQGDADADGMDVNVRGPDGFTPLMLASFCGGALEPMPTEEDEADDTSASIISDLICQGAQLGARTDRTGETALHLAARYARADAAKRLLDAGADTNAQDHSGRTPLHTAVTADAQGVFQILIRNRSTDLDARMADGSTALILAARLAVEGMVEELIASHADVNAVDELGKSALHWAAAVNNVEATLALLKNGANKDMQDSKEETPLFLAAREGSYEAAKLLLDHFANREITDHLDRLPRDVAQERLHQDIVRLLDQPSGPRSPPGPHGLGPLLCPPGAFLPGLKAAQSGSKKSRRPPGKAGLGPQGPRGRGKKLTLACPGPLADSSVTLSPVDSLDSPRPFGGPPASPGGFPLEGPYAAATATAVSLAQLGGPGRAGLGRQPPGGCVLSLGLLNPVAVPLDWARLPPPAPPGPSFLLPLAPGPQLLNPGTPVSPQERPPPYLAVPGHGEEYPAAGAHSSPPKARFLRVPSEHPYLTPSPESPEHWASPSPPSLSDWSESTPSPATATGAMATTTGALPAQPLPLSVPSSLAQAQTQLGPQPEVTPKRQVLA

[10] = probe aEGFR binding to arrayed compounds – biochemical, biotinylated probe, 635/667 nm fluorescence, primary screen (AID 1097); conditions: small-molecule microarray, higher = more signal;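 note: probe is a biotinylated anti-EGFR antibody binding compounds printed on slides; score combines fluorescence near 667 nm and signal to noise of each spot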
[11] = tested on: Plasmodium falciparum Sir2 (PF13_0152, Sir2A); test: Plasmodium falciparum Sir2A binding compounds – biochemical, small-molecule microarray, 635 nm fluorescence, primary screen (AID 1098); conditions: fluorescence 635 nm, higher = more signal;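 note: score merges spot fluorescence intensity with its signal-to-noise ratio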
[12] = probe aDKK1 binding to arrayed compounds – biochemical, biotinylated probe, 635/667 nm fluorescence, primary screen (AID 1099); conditions: small-molecule microarray, higher = more signal;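 note: score merges 667nm spot fluorescence with signal to noise across triplicate slides; reference of the scale not given here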
[13] = probe aCHRDL2 binding to arrayed compounds – biochemical, biotinylated probe, 635/667 nm fluorescence, primary screen (AID 1100); conditions: small-molecule microarray, higher = more signal
[14] = change in splice reporter luminescence, either direction, cell-based, HEK293, spliceosome inhibition project, primary screen (AID 1101); conditions: HEK293 splicing luciferase reporter, 24 h, higher = more signal, called active from +8 up or from −8 down;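 note: HEK293 cells carrying a splicing-competent luciferase reporter gene; test concentration not given here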
[15] = molecular target: Fibroblast growth factor 10 (Homo sapiens) (UniProt O15520); test: compounds binding fibroblast growth factor 10 – biochemical, small-molecule microarray, 635 nm fluorescence, primary screen (AID 1102); conditions: FGF10 binding, fluorescence 635 nm, higher = more signal
Sequence of Fibroblast growth factor 10 (Homo sapiens) (O15520 whole entry, looked up): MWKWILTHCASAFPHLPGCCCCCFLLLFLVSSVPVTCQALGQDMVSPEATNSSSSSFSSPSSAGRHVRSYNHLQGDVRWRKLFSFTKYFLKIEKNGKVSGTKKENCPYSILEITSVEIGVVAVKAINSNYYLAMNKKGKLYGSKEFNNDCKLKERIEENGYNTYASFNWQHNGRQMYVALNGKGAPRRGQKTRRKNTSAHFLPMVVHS

[16] = tested on: glycogen synthase kinase-3 (GSK3A per assay name; protocol says GSK3B); test: compounds binding glycogen synthase kinase-3 – biochemical, small-molecule microarray, 635 nm fluorescence, GSK3A, primary screen (AID 1103); conditions: fluorescence 635 nm, higher = more signal; note: the record names both GSK3A and GSK3B
[17] = molecular target: Epidermal growth factor receptor (Homo sapiens) (UniProt P00533); test: compounds binding epidermal growth factor receptor – biochemical, small-molecule microarray, 635 nm fluorescence, primary screen (AID 1104); conditions: EGFR binding, higher = more signal;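 note: score merges 667 nm emission intensity with spot signal to noise over triplicate slides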
Sequence of Epidermal growth factor receptor (Homo sapiens) (P00533 whole entry, looked up): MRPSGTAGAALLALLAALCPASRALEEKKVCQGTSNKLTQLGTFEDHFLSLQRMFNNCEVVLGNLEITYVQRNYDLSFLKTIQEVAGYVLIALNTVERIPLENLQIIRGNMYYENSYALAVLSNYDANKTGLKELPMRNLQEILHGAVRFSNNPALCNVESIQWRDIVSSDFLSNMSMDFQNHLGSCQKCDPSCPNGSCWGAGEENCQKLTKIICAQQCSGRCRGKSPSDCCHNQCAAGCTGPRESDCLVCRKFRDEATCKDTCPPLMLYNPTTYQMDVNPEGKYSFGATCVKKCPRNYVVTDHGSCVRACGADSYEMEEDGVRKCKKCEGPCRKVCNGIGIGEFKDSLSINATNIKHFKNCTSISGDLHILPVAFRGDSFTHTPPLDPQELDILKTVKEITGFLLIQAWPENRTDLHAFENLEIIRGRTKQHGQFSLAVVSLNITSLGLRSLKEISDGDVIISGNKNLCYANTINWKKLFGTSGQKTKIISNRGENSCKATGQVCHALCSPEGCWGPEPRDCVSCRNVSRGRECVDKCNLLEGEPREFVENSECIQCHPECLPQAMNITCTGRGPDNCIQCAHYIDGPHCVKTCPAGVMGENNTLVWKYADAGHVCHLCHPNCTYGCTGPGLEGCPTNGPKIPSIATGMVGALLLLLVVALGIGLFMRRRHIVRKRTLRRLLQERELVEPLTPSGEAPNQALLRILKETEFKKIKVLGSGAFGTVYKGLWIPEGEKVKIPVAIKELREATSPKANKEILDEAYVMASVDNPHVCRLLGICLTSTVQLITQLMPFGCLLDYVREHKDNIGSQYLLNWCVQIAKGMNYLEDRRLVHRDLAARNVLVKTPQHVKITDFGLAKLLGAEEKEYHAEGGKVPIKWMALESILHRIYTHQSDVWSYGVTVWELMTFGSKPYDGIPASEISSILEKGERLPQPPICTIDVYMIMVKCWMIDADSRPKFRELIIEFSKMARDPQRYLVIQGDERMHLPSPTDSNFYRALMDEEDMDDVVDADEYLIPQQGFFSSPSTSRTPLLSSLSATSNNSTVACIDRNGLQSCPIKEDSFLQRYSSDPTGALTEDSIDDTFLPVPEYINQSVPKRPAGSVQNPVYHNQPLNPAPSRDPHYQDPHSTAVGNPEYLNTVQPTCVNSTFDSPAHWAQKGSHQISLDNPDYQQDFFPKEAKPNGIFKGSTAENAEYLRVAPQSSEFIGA

[18] = molecular target: Follistatin-related protein 3 (Homo sapiens) (UniProt O95633); test: compounds binding follistatin-related protein 3 – biochemical, small-molecule microarray, 635 nm fluorescence, primary screen (AID 1105); conditions: FSTL3 binding, higher = more signal;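 note: score merges emission near 667 nm and signal to noise per printed spot across three slides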
Sequence of Follistatin-related protein 3 (Homo sapiens) (O95633 whole entry, looked up): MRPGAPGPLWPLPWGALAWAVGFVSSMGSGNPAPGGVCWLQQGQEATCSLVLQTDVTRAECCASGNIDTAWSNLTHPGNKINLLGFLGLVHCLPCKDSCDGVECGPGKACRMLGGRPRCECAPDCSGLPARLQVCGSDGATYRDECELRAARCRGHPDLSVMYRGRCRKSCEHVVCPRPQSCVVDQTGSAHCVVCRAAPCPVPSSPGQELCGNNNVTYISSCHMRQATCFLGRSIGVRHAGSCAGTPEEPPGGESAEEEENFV

[19] = molecular target: Dickkopf-related protein 1 (Homo sapiens) (UniProt O94907); test: small molecules binding DKK1 protein – biochemical, small-molecule microarray, 635 nm fluorescence scan, primary screen (AID 1106); conditions: higher = more signal;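 note: score merges emission near 667 nm with signal to noise over three replicate slides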
Sequence of Dickkopf-related protein 1 (Homo sapiens) (O94907 whole entry, looked up): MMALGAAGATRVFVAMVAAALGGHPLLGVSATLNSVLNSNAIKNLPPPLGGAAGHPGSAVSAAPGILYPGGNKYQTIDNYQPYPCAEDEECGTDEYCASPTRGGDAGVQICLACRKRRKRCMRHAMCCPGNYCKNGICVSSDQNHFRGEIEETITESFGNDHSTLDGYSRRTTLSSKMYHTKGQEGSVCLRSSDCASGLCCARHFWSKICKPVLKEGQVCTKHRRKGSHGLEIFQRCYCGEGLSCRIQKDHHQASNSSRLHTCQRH

[20] = tested on: Inhibin beta A chain (activin A); test: small molecules binding activin A – biochemical, small-molecule microarray, 635 nm fluorescence scan, primary screen (AID 1107); conditions: INHBA, higher = more signal;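 note: mouse activin A protein probed at 4.33 µg/mL on printed slides; score merges bound-protein fluorescence near 667 nm with spot signal-to-noise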

| SMILES | composite z-score [1] | z-score [2] | z-score [3] | z-score [4] | composite z-score [5] | z-score [6] | composite z-score [7] | composite z-score [8] | composite z-score [9] | composite z-score [10] | composite z-score [11] | composite z-score [12] | composite z-score [13] | z-score [14] | composite z-score [15] | composite z-score [16] | composite z-score [17] | composite z-score [18] | composite z-score [19] | composite z-score [20] |
| --- | --- | --- | --- | --- | --- | --- | --- | --- | --- | --- | --- | --- | --- | --- | --- | --- | --- | --- | --- | --- |
| COC(=O)[C@@]1(Cc2ccc(F)cc2)[C@H]2c3cc(C(=O)N4CCCC4)n(Cc4ccccc4)c3C[C@H]2CN1C(=O)c1ccccc1 | -0.101 | -0.136 (inactive) | 1.31 (inactive) | 1.24 (inactive) | 3.22 | 0.21 (inactive) | 0.391 | -0.486 | 0.783 | 0.0953 | 0.122 | 0.411 | 1.28 | -2.67 (inactive) | 0.674 | 0.376 | 0.231 | 0.761 | -0.401 | 0.628 |
| COc1ccccc1CN1C(=O)c2ccccc2[C@@]2(Cc3ccccc3N(C3CC3)C2=O)[C@@H]1c1ccc(CO)cc1 | 0.0943 | -0.245 (inactive) | -0.384 (inactive) | -2.24 (inactive) | 0.861 | -0.134 (inactive) | -0.0699 | -0.2 | -0.473 | -0.181 | 0.76 | -0.0899 | 0.322 | 0.312 (inactive) | -0.671 | -0.928 | -0.724 | -0.279 | -0.535 | 0.52 |
| O=C1O[C@@H](c2ccccc2)[C@@H](c2ccccc2)N2[C@@H](c3ccc(O)cc3)[C@]3(C(=O)Nc4ccc(C#CC5(O)CCCCCC5)cc43)[C@@H](C(=O)N3CCN(c4ncccn4)CC3)[C@H]12 | 1.34 | 0.979 (inactive) | 0.37 (inactive) | 0.924 (inactive) | 2.75 | 1.52 (inactive) | -0.114 | 0.864 | 0.886 | -0.0399 | 0.479 | -0.125 | -0.127 | -0.453 (inactive) | 0.74 | 0.709 | -0.0042 | 0.639 | 0.226 | -0.293 |
| C=CCN1C(=O)[C@@]2(O[C@@H](CCO)[C@H]([Si](C)(C)c3ccc(OC)cc3)[C@H]2C)c2cc(NC(=O)[C@H](C)O)ccc21 | 1.54 | 0.988 (inactive) | -1.64 (inactive) | -0.0361 (inactive) | 3.15 | 0.571 (inactive) | -0.0622 | 0.959 | 0.759 | -0.0485 | 1.53 | -0.474 | -0.0061 | -2.46 (inactive) | 1.26 | 1.3 | -0.242 | 0.254 | 0.147 | -0.156 |
| COCCOC(=O)N1C(=O)[C@@]2(c3cc(C#CCCO)ccc31)[C@H](C(=O)NC[C@H](O)c1ccccc1)[C@H]1C(=O)O[C@H](c3ccccc3)[C@H](c3ccccc3)N1[C@@H]2c1ccccc1OCCO | 1.53 | 1.06 (inactive) | 0.578 (inactive) | 2.4 (inactive) | 2.62 | 0.636 (inactive) | -0.0437 | 1.42 | 1.07 | 0.13 | 0.506 | 0.437 | 0.426 | -0.183 (inactive) | 1.32 | 1.33 | 0.938 | 1.41 | 1.06 | 0.95 |
| NC(=O)[C@H]1[C@@H]2C(=O)O[C@@H](c3ccccc3)[C@@H](c3ccccc3)N2[C@@H](c2ccc(O)cc2)[C@]12C(=O)Nc1ccc(C#CC3(O)CCCCCC3)cc12 | 1.53 | 0.46 (inactive) | -1.09 (inactive) | 1.33 (inactive) | 3.22 | 0.568 (inactive) | 0.0441 | 1.2 | 1.03 | 0.0955 | 1.37 | 0.156 | 0.0715 | -1.32 (inactive) | 1.36 | 1.31 | 0.53 | 1.42 | 0.573 | 0.593 |
| Cc1ccc(S[C@]2(C(=O)NCc3ccccc3)CC(=O)N(C3Cc4ccccc4C3)[C@@H]2c2ccc(CO)cc2I)cc1 | 1.19 | -2.5 (inactive) | -1.73 (inactive) | 0.199 (inactive) | 2.11 | 3.17 (inactive) | -0.165 | -0.508 | -0.288 | -0.135 | 0.976 | 0.699 | 0.995 | -1.83 (inactive) | -0.699 | -0.488 | -0.807 | -0.645 | -1.13 | 0.889 |
| CO[C@H]1O[C@H](CO)[C@@H](OC(=O)c2ccc(Br)cc2)[C@@H]2OC(=O)[C@H](Cc3cccc(Br)c3)C/C=C/C[C@@H](Cc3cccc(Br)c3)C(=O)O[C@@H]12 | 1.47 | -0.73 (inactive) | 0.16 (inactive) | -0.0347 (inactive) | 1.08 | -0.972 (inactive) | 0.0717 | 0.553 | 1.04 | 0.158 | 0.418 | 0.649 | 0.78 | 0.0118 (inactive) | 1.04 | 0.559 | 0.194 | 0.914 | 0.189 | 0.602 |
| COCCCNC(=O)[C@@H]1c2ccccc2C(=O)N(Cc2cc(F)cc(C(F)(F)F)c2)[C@H]1c1ccc(CO)cc1 | -0.444 | -0.359 (inactive) | -0.555 (inactive) | -0.703 (inactive) | 0.0519 | 0.526 (inactive) | -0.016 | -0.902 | -1.26 | -0.207 | 1.69 | -0.0674 | 0.998 | -0.0265 (inactive) | -1.38 | -1.72 | -1.47 | -1.13 | -1.35 | -0.104 |
